Assay outcomes as filed in PubChem BioAssay.
An excerpt weighted towards active compounds, which were near 19% of everything screened.
S-ASM inh: Inhibitors of Secretory Acid Sphingomyelinase (S-ASM): qHTS; Sphingomyelin phosphodiesterase (Homo sapiens), P17405; placental ASM, HMU-PC fluorogenic substrate, 60 min; Potency, µM (series often up to 57.5 µM), hits mostly inhibitors; 340,000 tested, 0.006% active; AID 504937, 2011
Target sequence (P17405 47-631 limits assumed): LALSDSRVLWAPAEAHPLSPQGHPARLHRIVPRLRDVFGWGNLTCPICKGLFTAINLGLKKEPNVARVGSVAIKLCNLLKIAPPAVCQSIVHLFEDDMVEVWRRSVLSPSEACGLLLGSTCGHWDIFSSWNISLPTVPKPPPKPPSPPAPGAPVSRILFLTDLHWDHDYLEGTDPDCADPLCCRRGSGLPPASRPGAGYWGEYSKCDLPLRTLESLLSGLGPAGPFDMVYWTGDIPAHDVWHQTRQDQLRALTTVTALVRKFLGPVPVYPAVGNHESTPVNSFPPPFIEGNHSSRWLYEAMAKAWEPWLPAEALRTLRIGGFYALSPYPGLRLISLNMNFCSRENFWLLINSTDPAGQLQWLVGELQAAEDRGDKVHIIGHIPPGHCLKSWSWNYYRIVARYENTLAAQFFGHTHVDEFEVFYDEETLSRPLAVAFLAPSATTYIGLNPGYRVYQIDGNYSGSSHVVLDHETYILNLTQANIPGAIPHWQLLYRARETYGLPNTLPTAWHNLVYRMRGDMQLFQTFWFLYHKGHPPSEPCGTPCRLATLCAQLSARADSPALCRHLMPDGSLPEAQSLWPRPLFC
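HMU-PC0 cleavage (9 uM final) by human placental ASM, 60 min at 37 °C following 10 min compound exposure at RT; stopped at pH 10, fluorescence Ex 386/Em 447 nm.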
IL-1B inflam inh: qHTS for Inhibitors of Inflammasome Signaling: IL-1-beta AlphaLISA Primary Screen; THP-1 LPS/ATP IL-1B secretion, AlphaLISA, 16 h; hits give low values; activity change, % at 57.5 µM; 360,000 tested, 4.7% active; AID 743279, 2014; in the data active = activity change below about -50%; inconclusive = mostly about -30% to -49%
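Secreted IL-1B measured by AlphaLISA bead assay after 16 h compound exposure of THP-1 cells; compounds (final up to 57.5 uM) added 1 h before LPS (250 ng/mL) and ATP (1.25 mM) stimulation; lower signal means less secretion.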
DT40 TDP1 no CPT: qHTS for Inhibitors of human tyrosyl-DNA phosphodiesterase 1 (TDP1): qHTS in cells in absence of CPT; DT40 Tdp1-/- hTDP1 cells, no CPT, ATP luminescence, 48 h; Potency, µM (doses to about 46.2 µM), usual class: inhibitors; 420,000 tested, 15% active; AID 686978, 2013; note: nearly all actives have a fitted effect of over 55% in size
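DT40 Tdp1-/-;hTDP1 cells, no CPT (DMSO vehicle only), 400 cells/well; compounds pin-transferred; ≥48 hr, 37 °C; CellTiter-Glo 30 min RT dark, luminescence read.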
TDP1 cell CPT: qHTS for Inhibitors of human tyrosyl-DNA phosphodiesterase 1 (TDP1): qHTS in cells in presence of CPT; chicken DT40 Tdp1-/-;hTDP1 cells + 20 nM CPT, ATP luminescence, 48 h; Potency, µM (titrated, usually from 46.2 µM), actives largely listed as inhibitors; 420,000 tested, 12% active; AID 686979, 2013; note: nearly all actives have a fitted effect of over 55% in size
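Chicken DT40 Tdp1-/- cells stably complemented with human TDP1 were seeded at 400 cells/well in medium containing 20 nM camptothecin, exposed to pin-transferred compounds, and grown at 37 °C for at least 48 hr. Viability was read as ATP luminescence.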
HepG2 viability: qHTS for Inhibitors of TGF-b: Cytotox Counterscreen; Potency, µM (series often up to 46.1 µM), most hits filed as cytotoxic; HepG2 CAGA-GFP viability, ATP luminescence, 18 h; 410,000 tested, 0.76% active
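HepG2 CAGA-GFP cells (1000/well, DMEM with 1% FBS) received compound, then TGF-beta at 500 pg/mL final, and were incubated 18 hours at 37 degrees C. Viability was read by CellTiter-Glo luminescence. Media-only wells were set as complete cell-killing and DMSO as no toxicity.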
TGFb inhibitor: qHTS for Inhibitors of TGF-b | AID 588855, 2011 | 410,000 tested, 1.2% active | HepG2 CAGA-GFP TGF-b/SMAD3 reporter, GFP fluorescence, 18 h; TGF-beta stimulated, 500 pg/mL final | Potency, µM (titrated, usually from 46.1 µM), actives largely listed as inhibitors; note: nearly all actives have a fitted effect of over 65% in size
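Using HEPG2 CAGA-GFP reporter cells at 1000 cells/well, we pinned test compounds, stimulated with recombinant TGF-beta (500 pg/mL final) and measured total well GFP after 18 h.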
Numbers stand for hits; i = inactive; ? = inconclusive; nt = no result given. Unless noted, calls come from the whole dose curve; as a rule, active = well fitted curve in the direction sought with a large enough effect; inconclusive = small, poorly fitted or top-dose-only effect, or another doubt; inactive = no such curve, though single readings can be large; an effect the other way counts as inactive or inconclusive.

SMILES	S-ASM inh	IL-1B inflam inh	DT40 TDP1 no CPT	TDP1 cell CPT	HepG2 viability	TGFb inhibitor
CCCC(=O)c1cc2c(cc1NC(=O)c1ccccc1F)OCCO2	i	i	i	i	i	i
COc1ccc(CN2CCN(S(=O)(=O)c3ccc(NC(C)=O)cc3)CC2)cc1	i	i	?	?	i	i
Cc1cc(C)cc(-n2ccn(Cc3ccc(F)cc3)c(=O)c2=O)c1	nt	nt	i	i	i	i
CCOc1ccc(C(=O)Nc2ccc(-c3cc4ccccc4oc3=O)c(C)c2)cc1[N+](=O)[O-]	i	i	11.6µM	13µM	i	?
CS(=O)(=O)NN1C(=O)c2ccccc2NC1c1cccs1 (centres undefined)	i	i	i	i	i	i
NC1=NCCCC1	nt	nt	2.7µM	3.8µM	nt	nt
Cc1cccc(C(=O)Nc2cccc(C(=O)NC3CCCC3)c2)c1	i	?	?	?	i	i
CC(C)C1(C)NC(c2ccc3c(c2)OCO3)=CC(c2ccccc2O)N1 (centres undefined)	nt	nt	13µM	?	i	i
Cc1ccc(NC(=S)NCCSc2ccc(Cl)cc2)cc1	i	-91	?	i	i	?
Nc1c(NCc2ccccc2)c(=O)[nH]c(=O)n1Cc1ccccc1	i	i	18µM	?	i	i
CC(C)Oc1ccccc1OCCCOc1cccc2cccnc12	i	?	21µM	?	i	i
CCCc1cc(C(=O)Nc2cccnc2)no1	i	i	i	9.2µM	i	i
O=Cc1cn(CC(=O)N2CCCc3ccccc32)c2ccccc12	i	i	5.8µM	5.8µM	i	i
OC[C@@H]1CN(Cc2ccco2)C[C@H](n2cnc3c(NC4CCCC4)ncnc32)O1	nt	i	i	i	i	i
CN(C)CCNC(=O)c1cc2c(=O)n(C)c3ccccc3c2n1C	i	i	i	i	i	i
CC1=NN(c2nc3ccccc3s2)C(O)(C(F)(F)F)C1 (centres undefined)	i	i	i	i	i	?
O=S(=O)(NCCc1nnc2ccc(SCc3cccnc3)nn12)c1ccccc1	i	i	i	i	i	i
CCN1C(=O)c2ccccc2S(=O)(=O)c2ccc(C(=O)NCc3ccc(F)cc3)cc21	nt	nt	23µM	?	i	i
CCN(CC)c1ccc(S(=O)(=O)N2CCOCC2)cc1NC(=O)COC(=O)/C=C/c1ccc(C)o1	nt	?	10.3µM	13µM	i	?
CC(C)(C)C(=O)Nc1ccnn1C1CCN(C(=O)c2cccc(Cl)c2)CC1	i	i	?	i	i	i
COC(=O)c1c(-c2cccs2)csc1NC(=O)c1cc(OC)cc(OC)c1	nt	nt	?	16µM	i	i
CCC(C)NC(=O)C1CCN(S(=O)(=O)c2cccc3nonc23)CC1 (centres undefined)	i	i	i	i	i	i
Cn1c(=O)c2c(nc3n2CC(O)CN3c2ccccc2)n(C)c1=O (centres undefined)	i	i	i	i	i	i
Cn1cncc1C#Cc1c(C=O)n(C)c2ccccc12	i	i	i	?	i	?
O=C(NC1CC(=O)N(c2ccc(F)cc2)C1)c1ccc(S(=O)(=O)N2CCOCC2)cc1 (centres undefined)	nt	nt	i	i	i	i
CCC(=O)c1cc(F)c(N2CCN(C(=O)c3ccco3)CC2)cc1C	i	i	29.1µM	?	i	?
CC1(C(=O)NS(=O)(=O)C2CC2)CCCN(C(=O)C2(c3ccc(Cl)cc3)CCCC2)C1 (centres undefined)	nt	i	12µM	?	i	i
Cc1ccc(S(=O)(=O)N2CCOC23CCN(S(=O)(=O)c2c(C)cc(C)cc2C)CC3)cc1	i	i	?	18.4µM	i	i
COc1ccc(-c2cc(-c3cc(F)ccc3O)[nH]n2)cc1OC	i	i	?	?	i	i
